From PubChem BioAssay (EPA / NIEHS)
Records with an inconclusive call do not appear. Activity calls are given as the source filed them. Rule for the calls: active = hit-call score of the fitted dose curve at least 0.9, where 1 is the maximum; inconclusive = response in the unintended direction; inactive = score below 0.9.

biological target: Glucocorticoid receptor (Homo sapiens) (UniProt P04150); experiment: ATG_GR_TRANS: Attagene TRANS-FACTORIAL HepG2 Assay for human Glucocorticoid Receptor (GR) (AID 2282978); conditions: HepG2 Attagene TRANS GR reporter, mRNA transcription;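 note: activators score as hits since higher reporter transcript over DMSO is fitted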
Protocol: ATG_TRANS is a cell-based, multiplexed-readout assay that uses HepG2, a human liver cell line, with measurements taken at 24 hours after chemical dosing in a 24-well plate.ATG_GR_TRANS is one of 30 assay component(s) measured or calculated from the ATG_TRANS assay. It is designed to make measurements of mRNA induction, a form of inducible reporter, as detected with fluorescence intensity signals by Reverse transcription polymerase chain reaction (RT-PCR) and Capillary electrophoresis technology.Data from the assay component ATG_GR_TRANS was analyzed into 1 assay endpoint. This assay endpoint, ATG_GR_TRANS, was analyzed in the positive analysis fitting direction relative to DMSO as the negative control and baseline of activity. Using a type of inducible reporter, measures of mRNA for gain-of-signal activity can be used to understand the reporter gene at the transcription factor-level as they relate to the gene NR3C1. Furthermore, this assay endpoint can be referred to as a primary readout, because this assay has produced multiple assay endpoints where this one serves a reporter gene function. To generalize the intended target to other relatable targets, this assay endpoint is annotated to the nuclear receptor intended target family, where the subfamily is steroidal.
Human liver HepG2 cells are transiently transfected with multiple reporter transcription units (MRTUs) in 6-well plates using FuGene 6 reagent (Roche; 3 ml FuGene/1 mg DNA). The MRTU constructs are regulated by a cis-regulating element (promoter). […] A major difference between the CIS and TRANS system is that in CIS activities of endogenous TFs are measured, whereas the TRANS assay evaluates changes in activities of exogenous, chimeric NR-Gal4 proteins. […] At the end of 24 hour incubation, total RNA was isolated using TriZol reagent (Invitrogen). The isolated RNA is then reverse-transcribed using oligo(dT) primer and Mo-MLV reverse transcriptase (Invitrogen) with DNAse I (Ambion) treatment for 30 min. The one-tenth of the produced cDNA was amplified by PCR using Taq DNA polymerase (Invitrogen) and two reporter sequence-specific primers. The PCR products were fluorescently labeled by primer extension with 6-arboxyfluorescein (6-FAM) 5'-labeled reporter sequence-specific primer (2 min at 95 C, 20 s at 68 C and 10 min at 72 C) and these products were digested with 5U of HpaI (New England Biolabs) for 2h at 37 C. The fragments were purified using Qiaquick PCR columns (Qiagen), analyzed on an ABI 3130xL genetic analyzer (Applied Biosystems) with peak positions identified by using a set of X-rhodamine (ROX)-labeled MapMarker1000 molecular weight standards (BioVentures). The raw capillary electrophoresis data was processed using Attagraph software (Attagene).

Glucocorticoid receptor (Homo sapiens), sequence (P04150 whole entry, looked up): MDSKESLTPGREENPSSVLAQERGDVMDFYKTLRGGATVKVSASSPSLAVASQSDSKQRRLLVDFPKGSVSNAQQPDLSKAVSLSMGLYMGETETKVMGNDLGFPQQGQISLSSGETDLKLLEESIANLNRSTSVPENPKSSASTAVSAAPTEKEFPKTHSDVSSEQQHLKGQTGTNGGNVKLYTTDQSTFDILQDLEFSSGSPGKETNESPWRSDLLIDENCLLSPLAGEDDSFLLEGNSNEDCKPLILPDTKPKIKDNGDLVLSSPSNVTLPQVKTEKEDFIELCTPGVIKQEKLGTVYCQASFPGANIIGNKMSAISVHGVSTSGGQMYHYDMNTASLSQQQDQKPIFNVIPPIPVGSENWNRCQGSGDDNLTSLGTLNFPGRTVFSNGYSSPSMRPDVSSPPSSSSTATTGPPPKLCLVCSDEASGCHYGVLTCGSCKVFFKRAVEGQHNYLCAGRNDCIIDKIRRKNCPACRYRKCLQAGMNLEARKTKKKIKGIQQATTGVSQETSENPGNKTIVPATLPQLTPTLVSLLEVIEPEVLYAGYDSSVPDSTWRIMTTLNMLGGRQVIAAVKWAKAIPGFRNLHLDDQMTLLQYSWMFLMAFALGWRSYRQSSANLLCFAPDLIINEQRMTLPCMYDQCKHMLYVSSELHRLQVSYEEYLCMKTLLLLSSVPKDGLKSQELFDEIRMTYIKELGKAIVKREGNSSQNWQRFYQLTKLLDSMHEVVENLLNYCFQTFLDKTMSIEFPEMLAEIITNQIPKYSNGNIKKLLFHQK

SMILES	outcome
BrCBr	inactive
c1cc(OCC2CO2)ccc1Cc1ccc(OCC2CO2)cc1 (stereo not given)	inactive
CC(C)(C)C(O)C(Oc1ccc(-c2ccccc2)cc1)n1cncn1 (stereo not given)	inactive
O=P1(NCCCl)OCCCN1CCCl (stereo not given)	inactive
O=[N+]([O-])c1ccc(Cl)cc1	inactive
Cl/C=C\CCl	inactive
C=CCc1ccc(OC(=O)Cc2ccccc2)c(OC)c1	inactive
N#CCCCl	inactive
C=CCO	inactive
CCCCOP(=O)(O)OCCCC	inactive
[CH3][Sn]([Cl])([Cl])[Cl]	inactive
Nc1c(Cl)c(Cl)c(Cl)c(Cl)c1Cl	inactive
CCCCCCCCCCCC#N	inactive
CC(C)CCCCCCCOC(=O)c1ccccc1C(=O)OCCCCCCCC(C)C	inactive
ClC1=C(Cl)[C@]2(Cl)[C@@H]3[C@@H](Cl)[C@H](Cl)C[C@@H]3[C@@]1(Cl)C2(Cl)Cl	inactive
O=CNC(N1CCN(C(NC=O)C(Cl)(Cl)Cl)CC1)C(Cl)(Cl)Cl (stereo not given)	inactive
CC(C)(c1cc(Cl)c(O)c(Cl)c1)c1cc(Cl)c(O)c(Cl)c1	inactive
CC1CCCC1.[C-]#[O+].[C-]#[O+].[C-]#[O+].[Mn]	inactive
CC(O)CN(CC(C)O)CC(C)O (stereo not given)	inactive
CC(C)C#N	inactive

SMILES	outcome
C[N+](=O)[O-]	inactive
C[N+](C)=CCl	inactive
C[C@]12CCC(=O)C(O)=C1CC[C@@H]1[C@@H]2CC[C@]2(C)C(=O)CC[C@@H]12	inactive
CC(C)c1ccc(O)cc1	inactive
Nc1ccccc1C(=O)OCCc1ccccc1	inactive
Cc1ccc(OP(=O)(Oc2ccc(C)cc2)Oc2ccc(C)cc2)cc1 (tested in a mixture with another compound)	inactive
Cc1ccccc1CCl	inactive
N#Cc1cccc(C#N)c1	inactive
CNC(=O)Oc1cc(C)c(SC)c(C)c1	inactive
c1ccc(Nc2ccc3ccccc3c2)cc1	inactive
COC(=O)c1ccccc1S(=O)(=O)NC(=O)Nc1nc(C)cc(C)n1	inactive
CC(Cc1ccc(C(C)(C)C)cc1)CN1C[C@@H](C)O[C@@H](C)C1 (stereo not given in full)	inactive
CC1CCC(=O)O1 (stereo not given)	inactive
CC(C)CCCCCCCOP(=O)(Oc1ccccc1)Oc1ccccc1	inactive
COc1ccc(CO)cc1	inactive
CCC(=O)c1ccc(Cl)cc1	inactive
CNC(=N[N+](=O)[O-])NCC1CCOC1 (stereo not given)	inactive
Nc1ccccc1C(=O)Oc1ccc2ccccc2c1	inactive
CCC(C)c1cc([N+](=O)[O-])cc([N+](=O)[O-])c1OC(=O)C=C(C)C (stereo not given)	inactive
CCOC(=O)COc1ccc(Cl)cc1Cl	inactive
